Results: the supplement of paper PMC6522484
± gives the standard deviation of the averaged measurements.

Tests used:
DLD1 [1] = assay: cell viability (CellTiter-Glo) relative to plate median (fraction of plate median); higher = more viable cells; conditions: 5 µM; treatment time 24 h; reporter: 7TFP
Procedure, shortened: (§1)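 Two independent replicates were averaged for each reported value. Library compounds were applied at a final 5 µM for 24 h to colorectal cancer cell lines stably expressing lentiviral TCF/Wnt firefly luciferase reporters. Firefly luciferase or CellTiterGlo luminescence from each well was normalised to the plate median.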

HCT116 = assay: as above; conditions: 5 µM; treatment time 24 h; reporter: TCF4/Wnt
Procedure, shortened: as §1

SW480 [2] = assay: as above; conditions: 5 µM; treatment time 24 h; reporter: 7TFP
Procedure, shortened: as §1

DLD1 [3] = assay: TCF/Wnt firefly luciferase reporter signal relative to plate median (fraction of plate median); higher = higher Wnt reporter signal; conditions: 5 µM; treatment time 24 h; reporter: 7TFP
Procedure, shortened: as §1

SW480 [4] = assay: as above; conditions: 5 µM; treatment time 24 h; reporter: 7TFP
Procedure, shortened: as §1

SMILES	cell viability (DLD1 [1])	cell viability (HCT116)	cell viability (SW480 [2])	TCF/Wnt firefly luciferase reporter signal (DLD1 [3])	TCF/Wnt firefly luciferase reporter signal (SW480 [4])
CC[C@@H]1C(=O)N(C)c2cnc(Nc3ccc(C(=O)N[C@H]4CC[C@H](N5CCN(CC6CC6)CC5)CC4)cc3OC)nc2N1C(C)C [Volasertib]	1 ± 0.036	0.666 ± 0.095	1.21 ± 0.078	0.91 ± 0.17	1.06 ± 0.042
OC[C@@H](O)[C@@H](O[C@@H]1O[C@H](CO)[C@@H](O)[C@H](O)[C@H]1O)[C@H](O)[C@@H](O)CO	0.959 ± 0.058	1.01 ± 0.058	1.01 ± 0.03	1.08 ± 0.12	1.11 ± 0.014
CCCCC(CC)CN=C(N)N=C(N)NCCCCCCNC(N)=NC(N)=NCC(CC)CCCC (stereo not given)	0.971 ± 0.0057	0.924 ± 0.045	1.02 ± 0.014	1.14 ± 0.028	1.1 ± 0.085
O=C(O)c1cc2ccccc2[nH]1 [Indol-2-carboxylic acid]	0.972 ± 0.097	0.92 ± 0.016	0.9215 ± 0.0064	0.8775 ± 0.005	0.955 ± 0.042
CC(C)COCC(CN(Cc1ccccc1)c1ccccc1)N1CCCC1 (stereo not given)	1.06 ± 0.088	1 ± 0.064	1.02 ± 0.06	0.901 ± 0.084	0.937 ± 0.085
N=C(N)NCCCCN	1 ± 0.054	1.15 ± 0.014	1.02 ± 0.058	1.02 ± 0.04	1.09 ± 0.071
CC(=O)O[C@@H]1CC2C(C)(C)C(=O)C3OC3[C@]2(C)C2CC[C@@]3(C)[C@H](c4ccoc4)OC(=O)C4OC43[C@@]21C (stereo not given in full)	1.06 ± 0.014	1.1 ± 0.085	1.02 ± 0.035	1.02 ± 0.057	0.864 ± 0.078
C[C@]12CC[C@@H]3c4ccc(O)cc4CC[C@H]3[C@@H]1CC[C@@H]2OC(=O)CCC1CCCC1	0.957 ± 0.044	1.01 ± 0.065	0.967 ± 0.04	1.17 ± 0.021	1.11
Cc1ncc([N+](=O)[O-])n1CCO	1.08 ± 0.064	1.06 ± 0.071	1.02 ± 0.014	1.06 ± 0.042	0.964 ± 0.11
CC(=O)OC[C@@]1(O)C[C@@]23CC[C@@H]4c5ccoc5CC[C@@]4(C)[C@@H]2CC[C@@H]1C3	1.02 ± 0.028	1.05 ± 0.042	1.02	1.08 ± 0.16	1.16 ± 0.057
O=C(O)c1ccccc1Nc1ccccc1	1.08 ± 0.15	1.03 ± 0.14	1.04 ± 0.057	1.09 ± 0.099	0.911 ± 0.17
Cc1c(NC(C)C)c(=O)n(-c2ccccc2)n1C	1.01 ± 0.014	1.05 ± 0.15	1.03 ± 0.045	0.95 ± 0.21	0.942 ± 0.0014
NC(=O)C(c1ccccc1)(c1ccccc1)[C@@H]1CCN(CCc2ccc3c(c2)CCO3)C1	0.873 ± 0.067	0.983 ± 0.0042	0.947 ± 0.03	1.03 ± 0.094	1.005 ± 0.0071
NS(=O)(=O)c1ccc(S(=O)(=O)Nc2cccc3c(Cl)c[nH]c23)cc1 [indisulam]	1.04 ± 0.028	0.747 ± 0.07	0.926 ± 0.0028	1.17 ± 0.014	1.1 ± 0.15
CC1=CC2C(CC1=O)C(C)=CCC2C(C)C (stereo not given)	0.983 ± 0.095	0.971 ± 0.084	1 ± 0.012	0.987 ± 0.1	0.945 ± 0.19
C[C@@H]1[C@H]2[C@H](O[C@@H]3O[C@H](CO)[C@@H](O)[C@H](O)[C@H]3O)OC=C(C(=O)O)[C@H]2C[C@@H]1O	1.05 ± 0.035	1.02 ± 0.1	1.03 ± 0.014	1.07 ± 0.1	1.05 ± 0.078
COC(=O)[C@H]1[C@H]2C[C@H]3c4[nH]c5cc(OC)ccc5c4CCN3C[C@H]2C[C@@H](OC(=O)c2cc(OC)c(OC)c(OC)c2)[C@@H]1OC	0.96 ± 0.057	1 ± 0.11	0.905 ± 0.011	1.18	0.9565 ± 0.0021
COc1cc([S+](C)[O-])ccc1-c1nc2cccnc2[nH]1 (stereo not given)	0.968 ± 0.028	0.979 ± 0.058	0.953 ± 0.025	0.907 ± 0.22	0.794 ± 0.057
CC(C)C1NC(=O)C2CCCN2C1=O (single isomer, unassigned; isomere) [Cyclo(prolylvalyl) (Isomere)]	1 ± 0.023	0.992 ± 0.054	0.958 ± 0.06	0.939 ± 0.067	0.944 ± 0.11
C1CNCCN1	1.004 ± 0.0092	0.96 ± 0.071	0.987 ± 0.018	1.25 ± 0.021	1.05 ± 0.042
CNCC[C@@H](Oc1ccccc1C)c1ccccc1	0.949 ± 0.073	0.941 ± 0.043	0.969 ± 0.021	1.02 ± 0.014	1.08 ± 0.042
O=c1c(O)cc([C@H]2Oc3cc(O)cc(O)c3C[C@H]2O)cc2c([C@H]3Oc4cc(O)cc(O)c4C[C@H]3O)cc(O)c(O)c12	0.934 ± 0.033	1.01 ± 0.02	0.966 ± 0.02	0.949 ± 0.044	1.04 ± 0.1
CC(C)(C)NCC(O)c1ccc(O)c(CO)c1 (stereo not given)	0.952 ± 0.096	1.07 ± 0.092	0.922 ± 0.0057	1.06 ± 0.014	0.995 ± 0.14
CC[C@H]1OC(=O)[C@H](C)[C@@H](O[C@H]2C[C@@](C)(OC)[C@@H](O)[C@H](C)O2)[C@H](C)[C@@H](O[C@@H]2O[C@H](C)C[C@H](N(C)C)[C@H]2O)[C@](C)(O)C[C@@H](C)CN(C)[C@H](C)[C@@H](O)[C@]1(C)O	1.065 ± 0.0071	0.8915 ± 0.0035	1.01 ± 0.049	0.97 ± 0.1	1.04 ± 0.12
CCN(CC)CCOC(=O)c1ccc(N)cc1	1.01 ± 0.12	1.05 ± 0.028	1.03 ± 0.021	1.09 ± 0.092	1.06 ± 0.014
O=C(Cc1cccs1)N[C@@H]1C(=O)N2C(C(=O)[O-])=C(C[n+]3ccccc3)CS[C@H]12	0.979 ± 0.073	0.944 ± 0.057	1.01	0.9975 ± 0.0035	0.889 ± 0.0057
O=C(O)C1CC([C@@H]2CCCCN2)CN2CCCCC12 (stereo not given in full)	1.03 ± 0.11	1.03 ± 0.17	0.981 ± 0.015	1.07 ± 0.064	1 ± 0.064
CO[C@H]1/C=C/O[C@@]2(C)Oc3c(C)c(O)c4c(O)c(c(/C=N/N5CCN(C)CC5)c(O)c4c3C2=O)NC(=O)/C(C)=C\C=C\[C@H](C)[C@H](O)[C@@H](C)[C@@H](O)[C@@H](C)[C@H](OC(C)=O)[C@@H]1C	1.01 ± 0.064	1.07 ± 0.13	1.05 ± 0.028	1.01 ± 0.037	1.08 ± 0.057
